MCF10A rerep = inducers of DNA re-replication in MCF 10A breast cells | MCF 10A DNA re-replication, Hoechst nuclear intensity, 48 h | 2.9% of 350,000 active | Potency, µM (top dose mostly 46.1 µM), actives largely listed as activators | AID 624296; also: nearly all actives have a fitted effect of over 50% in size
HT1080-NT tox = kills 2HG-producing HT-1080-NT fibrosarcoma cells | HT-1080-NT fibrosarcoma viability, CellTiter-Glo ATP luminescence, 48 h | Potency, µM (highest dose often 46.1 µM), hits mostly cytotoxic | 1.6% of 360,000 active | AID 686970;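 also: NT is the 2HG producing partner of a matched IDH1 knockdown line; nearly all actives have a fitted effect of over 55% in size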
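750 cells/well, RPMI + 5% FBS; 2 h settle, compound pin-transfer, 48 h at 37 degrees C. CellTiter-Glo 10 min RT, luminescence. Normalized to DMSO and media-only wells.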
KB-V1 MDR tox = KB-V1 MDR subline cytotoxicity | KB-V1 MDR cells viability, CellTiter-Glo, 72 h | Potency, µM (series often up to 46.1 µM), usual class: cytotoxic | 3.4% of 400,000 active; also: nearly all actives have a fitted effect of over 60% in size
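In this primary screen, KB-V1 cells overexpressing P-gp are incubated with library compounds (lowest to highest concentration) for 72 h at 37 degrees C before a luminescent ATP viability read.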
SW480 rerep = inducers of DNA re-replication in SW480 colon cancer cells; SW480 DNA re-replication, Hoechst DNA content imaging, 48 h; Potency, µM (series often up to 46.1 µM), most hits filed as activators; 1.8% of 340,000 active; also: nearly all actives have a fitted effect of over 55% in size
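Image-based DNA-content assay: after two days of treatment, nuclei were labelled with the DNA dye Hoechst and imaged, and hits were compounds raising the count of nuclei showing high fluorescence intensity.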
KB-3-1 cytotox = kills parental KB-3-1 adenocarcinoma cells. KB-3-1 viability, CellTiter-Glo ATP luminescence, 72 h. Potency, µM (highest dose often 46.1 µM), most hits filed as cytotoxic. 1.4% of 400,000 active. AID 1347075; also: nearly all actives have a fitted effect of over 60% in size
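Luminescent ATP read-out (CellTiter-Glo) measures survival of drug-naive KB-3-1 cells after 72 h compound exposure at 37 °C. Titration series was screened from lowest to highest concentration, with DMSO vehicle plates as background controls.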
HT1080 IDH1KD tx = toxicity to HT-1080 IDH1 knockdown cells (counter line). Potency, µM (top dose mostly 46.1 µM), usual class: cytotoxic. HT-1080 IDH1 knockdown viability, ATP luminescence, 48 h. AID 686971. 2% of 360,000 active
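Cytotoxicity counter-line: IDH1KD HT-1080, 48 h, CellTiter-Glo. Curves classed by r2, magnitude and activity.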
Numbers stand for hits; n = inactive; u = inconclusive; x = not tested or not shown; ! = a repeat was not active; [ ] = dose if it differs, or a comment. Shown are actives, neighbours in structure and some others; about 8% of the full set was active somewhere. Calls follow the shape of the dose curve; as a rule, active = well fitted curve in the direction sought with a large enough effect; inconclusive = small, poorly fitted or top-dose-only effect, or another doubt; inactive = no such curve, though single readings can be large; an effect the other way counts as inactive or inconclusive.

SMILES	MCF10A rerep	HT1080-NT tox	KB-V1 MDR tox	SW480 rerep	KB-3-1 cytotox	HT1080 IDH1KD tx
O=C(CN1C(=O)c2ccccc2C1=O)c1ccccc1	n	n	n	n	n	n
CC[n+]1c(/C=C/Nc2ccccc2)oc2ccc(OC)cc21	18.4µM	n	n	u	n	n
O=C(NCCc1ccccc1)C1CCN(C2CCN(Cc3ccco3)CC2)CC1	n	n	n	n	n	n
O=[N+]([O-])c1cccc(NC(=S)NCc2ccncc2)c1	n	n	n	n	n	n
Cc1ccc(S(=O)CCNC(=O)Cc2ccc(Cl)cc2)cc1 (configuration not stated)	n	n	n	n	n	n
CS(=O)(=O)c1ccc(C(=O)OCc2nnc(-c3ccccc3)o2)cc1[N+](=O)[O-]	u	7.3µM	u	u	n	4.1µM
CCCCN(CC)CCCNC(=O)c1cc2cc3ccc(C)cc3nc2o1	n	n	n	n	n	n
O/C(=C\c1nc2ccccc2[nH]1)c1cccs1	u	n	n	u	n	u
O=C(Nc1ccc(S(=O)(=O)N2CCOCC2)cc1)c1cc(-c2cc(Cl)ccc2O)n[nH]1	u	u	u	u	12µM	16µM
COc1ccc(-n2c3c(c(=O)[nH]c2=O)C(C(F)(F)F)(C(F)(F)F)N=C(CC(C)C)N3)cc1	n	n	u	n	n	n
CC(C)Sc1nc2ccccc2c(=O)[nH]1	n	n	n	n	n	n
CN(C(=O)CN1C(=O)S/C(=C\c2cccc(Cl)c2)C1=O)C1CCS(=O)(=O)C1 (configuration not stated)	23µM	n	n	n	n	n
CCN(CC)S(=O)(=O)c1cc([N+](=O)[O-])ccc1NNC(=O)Nc1ccc(Cl)c(Cl)c1	u	5.8µM	u	n	5.8µM	4.1µM
CN(CCc1ccccc1)C(C(=O)Nc1ccc2c(c1)OCCO2)c1ccnc2ccccc12 (configuration not stated)	x	u	23µM	x	u	u
OC(COc1ccc(OCC(O)CN2CCCCC2)cc1)CN1CCCCC1 (configuration not stated)	n	n	n	n	u	n
N#C/C(=C\c1cccs1)C(=O)c1ccccc1Cl	5.8µM	u	n	u	n	u
O=C(CCSc1nc2ccccc2s1)N/N=C/c1c(O)ccc2ccccc12	21µM	u	n	6.5µM	u	u
COc1ccc(-n2ncc3c(=O)n(CC(=O)NC(C)C)cnc32)cc1	0.92µM	n	n	n	n	n
O=C(O)c1cccc(-c2ccc(/C=N/Nc3ccc([N+](=O)[O-])cc3)o2)c1	18.4µM	n	n	u	n	n
CCN(CC)c1ccc2cc(C(=O)Nc3ccccn3)c(=O)oc2c1	1.3µM	n	n	u	n	n
CC(C)(C)OC(=O)N1CCC(CNC(=O)Nc2ccccc2)CC1	n	n	n	n	n	n
CC1CCN(CC(=O)Nc2ccccc2C(=O)NC2CC2)CC1	n	n	n	n	n	n
COCCCNC(=O)C(C#N)c1nc2ccccc2nc1N1CCCC1 (configuration not stated)	n	n	n	n[9.22 µM]	n	n
C=CCn1c(SCc2nc3cc(C(F)(F)F)ccc3c(=O)[nH]2)nc2sc(CC)cc2c1=O	n	n	u	n	n	n
Cc1cc(C)n(S(=O)(=O)c2ccc(C)c(C)c2)n1	n	n	n	n	n	n
SMILES	MCF10A rerep	HT1080-NT tox	KB-V1 MDR tox	SW480 rerep	KB-3-1 cytotox	HT1080 IDH1KD tx
Cc1c(/C=N/NC(=O)c2cccs2)c2ccccc2n1Cc1ccccc1Cl	16µM	n	u	15µM	u	n
CC1=C(C(=O)OCC2CCCO2)C(c2ccccc2OC(C)C)C2=C(CC(c3ccco3)CC2=O)N1 (configuration not stated)	n	n	n	u	n	n
CCc1nc2c(OCc3ccc(Cl)cc3Cl)cccn2c1N(C=O)Cc1ccc(OC)cc1	x	n	18.4µM	x	u	n
Cc1ccc(C(=O)COC(=O)COc2ccccc2[N+](=O)[O-])s1	n	n	n	n	n	n
Fc1ccc(-c2cn(-c3ccccc3)c3[n+]2CCS3)cc1	n	u	n	n	u	n
C=CCSc1n[nH]c(-c2ccc(OCCCC)cc2)n1	n	n	n	n	n	n
COC(=O)c1c(N2C(=O)Nc3ccccc3N2O)sc2c1CCCC2	n	n	u	n	u	n
Cc1nc(C(F)(F)F)c(C(=O)NC(=O)Nc2ccccc2)s1	n	n	n	n	n	n
CCOc1ccc(CCNC(=O)CCC(=O)N2CCOc3ccc(C)cc32)cc1OCC	n	n	n	n	n	n
O=[N+]([O-])c1c(NCCCO)cc(SCc2ccco2)c2nonc12	u	n	n	u	n	u
Cc1ccc(/C=C/C(=O)N2CCC(Cc3ccccc3)CC2)cc1	u	n	21µM	n	n	n
C#C[C@]1(O)CC[C@H]2[C@@H]3CCc4cc(OC5CCCC5)ccc4[C@H]3CC[C@@]21C	13µM!	16µM	n	u	u	21µM
Cc1ccc(Nc2ncccc2C(=O)O)cc1C	n	n	n	n	n	n
Cc1ccc(S(=O)(=O)N2CCCCC2)cc1NC(=O)CSc1nnc(N)s1	0.581µM	n	n	n	n	n
Cc1ccc(S(=O)(=O)CCC(=O)NCCc2ccccc2)cc1	n	n	n	n	n	n
COc1cc2c(=O)c(S(=O)(=O)c3ccc(F)cc3)cn(Cc3ccccc3C)c2cc1OC	x	x	n	x	n	x
COc1ccc(OCCN2C(=O)c3ccccc3C2=O)cc1	n	n	n	n	n	n
CC(C)(CCc1ccccn1)C(=O)C(CCc1ccccn1)CCc1ccccn1	n	n	n	n	n	n
CC(=NO)C1CCC2C3CCC4=CC(=NO)CCC4(C)C3C(O)CC12C (configuration not stated)	n	n	21µM	n	u	n
CCCc1cc(=O)oc2cc(C)cc(O)c12	u	n	13µM	n	15µM	n
CC1CN(C(=O)COC(=O)c2cc(=O)c3ccccc3o2)CC(C)O1 (configuration not stated)	n	n	n	n	n	n
CCCc1c(C(=O)Nc2ccc(N3CCOCC3)cc2)cnn1-c1ccccc1	n	n	n	n	n	n
Cc1cc(N2C(=O)C(O)=C(C(=O)c3ccco3)C2c2ccc(Cl)cc2)no1 (configuration not stated)	n	n	n	n	n	n
Cc1cccnc1C(NC(=O)C1CCN(Cc2ccc(Oc3ccccc3)cc2)CC1)c1ccccc1 (configuration not stated)	x	23.1µM	u	x	n	18.4µM

Assay outcomes (PubChem BioAssay)
